# Measurements published in PubChem BioAssay (Tox21).
# Records with an inconclusive call do not appear. Where a call stands in place of a potency, no number is given. Calls of active or inactive are those of the source. Unless noted, calls come from the whole dose curve; as a rule, active = well fitted curve in the direction sought with a large enough effect in the repeat runs; inconclusive = weak or mixed curves; inactive = no such curve, though single readings can be large; an effect the other way counts as inactive or inconclusive.
# Columns and labels:
# [1] = qHTS assay to identify small molecule agonists of the estrogen receptor alpha (ER-alpha) signaling pathway in the presence of an antagonist - cell viability counter screen (AID 1259386); conditions: VM7Luc4E2 viability, CellTiter-Fluor fluorescence, 22 h; series mostly up to 92.4 µM;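 note: cells exposed to compounds for 22 h at 37 °C before the viability read; nearly all actives have a fitted effect of over 30% in size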; note: potency is the fitted concentration of half-maximal effect
# In short: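 Steps: 5-day stripped-FBS culture; seed and incubate 24hr; add ICI-182,780 (10.0nM final); pin 15-point compound titration; incubate 22hr at 37C; add CellTiter-Fluor at 21hr; read fluorescence.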
# [2] = molecular target: Progesterone receptor (Homo sapiens) (UniProt P06401); experiment: qHTS assay to identify small molecule agonists of the progesterone receptor (PR) signaling pathway (AID 1346784; calls by dose curve; note: nearly all actives have a fitted effect of over 30% in size; note: potency is the fitted concentration of half-maximal effect); conditions: PR-UAS-bla HEK293T, beta-lactamase FRET ratio, 16 h; series mostly up to 92.4 µM
# In short: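 Agonist qHTS: compounds pinned onto 3,000 PR-UAS-bla HEK 293T cells per well in charcoal-stripped serum medium, 16hr at 37C, then beta-lactamase activity measured by LiveBLAzer FRET fluorescence after 2 hours at room temperature.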
# [3] = qHTS assay to identify small molecule antagonists of the progesterone receptor (PR) signaling pathway - cell viability counter screen (AID 1346798); conditions: PR-UAS-bla HEK293T viability, CellTiter-Glo luminescence, 16 h; series mostly up to 92.4 µM; note: nearly all actives have a fitted effect of over 50% in size
# In short: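 Cytotoxicity read as CellTiter-Glo luminescence (30 min, room temperature) in the same wells as the beta-lactamase readout. HEK293T PR-UAS-bla cells in charcoal-stripped 2% FBS received compound and R5020, then 16 h at 37C, 5% CO2.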
# [4] = qHTS assay to identify small molecule agonists of the progesterone receptor (PR) signaling pathway - cell viability counter screen (AID 1346799; calls by dose curve; note: nearly all actives have a fitted effect of over 45% in size; note: potency is the fitted concentration of half-maximal effect); conditions: PR-UAS-bla HEK293T viability, CellTiter-Glo luminescence, 16 h; series mostly up to 92.4 µM
# In short: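 Cytotoxicity measured by CellTiter-Glo luminescence (30 min, RT) in the same wells as the PR beta-lactamase agonist read. Those HEK293T cells had 16 h compound treatment at 37 C in 2% charcoal-stripped FBS medium.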
# [5] = qHTS assay to identify small molecule antagonists of the TGF-beta/Smad signaling pathway - cell viability counter screen (AID 1346824); conditions: SBE-bla HEK293T viability, CellTiter-Glo luminescence; series mostly up to 76.8 µM; note: nearly all actives have a fitted effect of over 50% in size
# In short: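 Cytotoxicity counter-screen run in the same wells as the beta-lactamase Smad reporter read: CellTiter-Glo luminescence after 30 min at room temperature. HEK 293T SBE-bla cells had 5 hr compound exposure at 37 C with TGF-beta1 (0.25 ng/mL stock).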
# [6] = qHTS assay to identify small molecule agonists of the TGF-beta/Smad signaling pathway - cell viability counter screen (AID 1346829); conditions: SBE-bla HEK293T viability, CellTiter-Glo luminescence, 5 h; series mostly up to 76.8 µM; note: top concentration of the series differs between compounds; nearly all actives have a fitted effect of over 45% in size
# In short: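 Luminescence from CellTiter-Glo, read after a 30 min room-temperature incubation, gives cell viability of SBE-bla HEK 293T cells treated 5 hr with compounds at 37 C.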
# [7] = qHTS assay to identify small molecule agonists of the TGF-beta/Smad signaling pathway (AID 1346859; active = well fitted activation curve with a large enough effect in the signal ratio in the repeat runs, not every such curve was filed as active; the % refers to the signal ratio); conditions: SBE-bla HEK293T, TGF-beta/Smad beta-lactamase reporter, 5 h; series mostly up to 76.8 µM
# In short: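 Fluorescence (ex 405 nm; em 460 and 530 nm) was read 2 h after LiveBLAzer FRET substrate at RT. The preceding compound treatment of overnight-plated SBE-bla HEK293T cells lasted 5 h at 37 C.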
# [8] = molecular target: Thyrotropin-releasing hormone receptor (Homo sapiens) (UniProt P34981); experiment: qHTS assay to identify small molecule antagonists of the thyrotropin-releasing hormone receptor (TRHR) signaling pathway (AID 1346877; active = well fitted inhibition curve with a large enough effect in the repeat runs, not every such curve was filed as active); conditions: TRHR-HEK293, TRH-induced calcium fluorescence, antagonist mode; series mostly up to 51.3 µM
# In short: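 Human TRHR in HEK293 cells; inhibition of the intracellular calcium rise triggered by 1 nM TRH was followed by fluorescence over 3 min. Compounds were run at 15 concentrations, three replicates each.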
# [9] = molecular target: Thyrotropin-releasing hormone receptor (Homo sapiens) (UniProt P34981); experiment: qHTS assay to identify small molecule agonists of the thyrotropin-releasing hormone receptor (TRHR) signaling pathway (AID 1346891; calls by dose curve); conditions: TRHR-HEK293 calcium fluorescence, agonist mode; series mostly up to 57.6 µM
# In short: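 Agonist-mode intracellular calcium readout: kinetic fluorescence over 3 min at 1 s intervals after compound addition to TRHR-HEK293 cells (18 h seeded, 2 h dye-loaded at 37 C). Fifteen concentrations, triplicates.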
# [10] = molecular target: Progesterone receptor (Homo sapiens) (UniProt P06401); experiment: qHTS assay to identify small molecule antagonists of the progesterone receptor (PR) signaling pathway (AID 1346795; active = well fitted inhibition curve with a large enough effect in the signal ratio in the repeat runs, not every such curve was filed as active; the % refers to the signal ratio; note: potency is the fitted concentration of half-maximal effect); conditions: PR-UAS-bla HEK293T, beta-lactamase FRET ratio, 16 h; series mostly up to 92.4 µM
# In short: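 Antagonist mode with agonist R5020 at 1 nM final and 16 hr incubation at 37C. Reporter was beta-lactamase driven by UAS in HEK293T (PR-UAS-bla), 2% charcoal-stripped serum; signal from LiveBLAzer FRET substrate, 2 hr at room temperature.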
# Chain of Thyrotropin-releasing hormone receptor (Homo sapiens) (P34981 whole entry, looked up): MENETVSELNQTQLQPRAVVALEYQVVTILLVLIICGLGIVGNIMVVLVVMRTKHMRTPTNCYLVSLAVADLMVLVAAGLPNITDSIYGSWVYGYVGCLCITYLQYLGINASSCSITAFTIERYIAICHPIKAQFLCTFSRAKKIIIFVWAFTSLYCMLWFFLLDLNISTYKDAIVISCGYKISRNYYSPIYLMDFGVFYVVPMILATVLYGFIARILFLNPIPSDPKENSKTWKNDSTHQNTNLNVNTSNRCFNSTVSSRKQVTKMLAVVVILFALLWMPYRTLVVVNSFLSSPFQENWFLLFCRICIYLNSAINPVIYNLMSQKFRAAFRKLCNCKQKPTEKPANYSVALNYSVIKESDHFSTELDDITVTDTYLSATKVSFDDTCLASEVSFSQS
# Chain of Progesterone receptor (Homo sapiens) (P06401 whole entry, looked up): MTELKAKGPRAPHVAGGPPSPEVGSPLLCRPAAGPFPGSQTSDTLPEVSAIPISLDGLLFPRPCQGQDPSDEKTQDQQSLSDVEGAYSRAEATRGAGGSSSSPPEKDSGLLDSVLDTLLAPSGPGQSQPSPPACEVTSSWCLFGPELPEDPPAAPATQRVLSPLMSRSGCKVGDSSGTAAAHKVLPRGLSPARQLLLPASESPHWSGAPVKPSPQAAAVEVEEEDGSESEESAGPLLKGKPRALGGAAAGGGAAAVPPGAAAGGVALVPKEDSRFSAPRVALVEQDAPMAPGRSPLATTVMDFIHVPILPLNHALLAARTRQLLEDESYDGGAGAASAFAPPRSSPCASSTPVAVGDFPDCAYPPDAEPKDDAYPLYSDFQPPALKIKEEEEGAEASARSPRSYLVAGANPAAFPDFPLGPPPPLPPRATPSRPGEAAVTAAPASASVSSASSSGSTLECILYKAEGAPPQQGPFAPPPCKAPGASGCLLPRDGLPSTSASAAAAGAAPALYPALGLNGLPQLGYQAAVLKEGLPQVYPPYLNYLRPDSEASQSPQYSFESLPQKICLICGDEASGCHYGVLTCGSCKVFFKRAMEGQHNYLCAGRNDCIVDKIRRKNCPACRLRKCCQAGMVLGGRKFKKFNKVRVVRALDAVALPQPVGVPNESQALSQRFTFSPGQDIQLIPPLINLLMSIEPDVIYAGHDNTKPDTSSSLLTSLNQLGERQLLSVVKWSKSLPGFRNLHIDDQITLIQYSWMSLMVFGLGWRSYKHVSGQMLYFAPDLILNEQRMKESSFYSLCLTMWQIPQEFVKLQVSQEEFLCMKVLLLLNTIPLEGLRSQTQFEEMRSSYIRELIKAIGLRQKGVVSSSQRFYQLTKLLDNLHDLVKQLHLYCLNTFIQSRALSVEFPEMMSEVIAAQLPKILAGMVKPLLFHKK
SMILES,Potency [1],Potency [2],Potency [3],Potency [4],outcome [5],outcome [6],outcome [7],outcome [8],outcome [9],Potency [10]
O=C(OCc1ccccc1)C(=O)OCc1ccccc1,inactive,inactive,inactive,inactive,inactive,inactive,inactive,–,–,–
O=C(/N=N/C(=O)OCc1ccccc1)OCc1ccccc1,inactive,inactive,inactive,inactive,–,inactive,inactive,inactive,inactive,–
O=S(=O)(O)CCN1CCN(CCO)CC1,inactive,inactive,–,–,inactive,inactive,inactive,inactive,inactive,inactive
CCOC(=O)[C@H](CCc1ccccc1)N[C@@H](C)C(=O)N1C(=O)N(C)C[C@H]1C(=O)O,inactive,inactive,inactive,–,inactive,inactive,inactive,inactive,inactive,inactive
O=C(CCN1CCN(CCO)CC1)N1c2ccccc2Sc2ccc(C(F)(F)F)cc21,inactive,inactive,inactive,–,inactive,inactive,inactive,inactive,inactive,inactive
CC(=O)Nc1ccc(S(=O)(=O)Nc2ccc([N+](=O)[O-])cc2)cc1,23.7 µM (active),inactive,–,inactive,inactive,inactive,inactive,inactive,inactive,inactive
FC(F)(F)c1ccccc1-n1ccnc1,inactive,inactive,–,–,inactive,inactive,inactive,inactive,inactive,inactive
CC(=O)Nc1ccc(S(=O)(=O)Cl)cc1,inactive,inactive,–,inactive,inactive,inactive,inactive,inactive,inactive,inactive
BrCc1cccc(Oc2ccccc2)c1,inactive,inactive,inactive,inactive,inactive,inactive,inactive,inactive,inactive,–
Cc1cccc(OCC(O)CNC(C)(C)C)c1C (centres undefined),inactive,inactive,–,inactive,inactive,inactive,inactive,inactive,inactive,inactive
CCCCCOC(=O)CCC,inactive,inactive,inactive,inactive,inactive,inactive,inactive,–,–,–
COc1ccc2nc(SCc3ncc(C)c(OC)c3C)[nH]c2c1,inactive,inactive,inactive,inactive,inactive,inactive,inactive,–,–,–
CCCCCCCCC(=O)Cl,inactive,inactive,inactive,–,inactive,inactive,inactive,inactive,inactive,inactive
Nc1ccc([N+](=O)[O-])c(N)c1,29.9 µM (active),inactive,inactive,inactive,inactive,inactive,inactive,inactive,inactive,–
CC(=C(CCOC(=O)C(C)C)SSC(CCOC(=O)C(C)C)=C(C)N(C=O)Cc1cnc(C)nc1N)N(C=O)Cc1cnc(C)nc1N,inactive,inactive,inactive,–,inactive,inactive,inactive,inactive,inactive,inactive
CC(=O)NCc1c(I)c(NC(C)=O)c(I)c(C(=O)O)c1I,inactive,inactive,inactive,inactive,inactive,inactive,inactive,inactive,inactive,–
N#Cc1ccc(C(=O)O)cc1,inactive,inactive,–,–,inactive,inactive,inactive,inactive,inactive,inactive
N[C@@H](CCC(=O)Nc1ccc([N+](=O)[O-])cc1)C(=O)O,inactive,inactive,inactive,inactive,inactive,inactive,inactive,inactive,inactive,–
COc1ccc(C2CNC(=O)C2)cc1OC1CCCC1 (centres undefined),inactive,inactive,inactive,–,inactive,inactive,inactive,inactive,inactive,inactive
On1nnc2ccccc21,inactive,inactive,–,1.37 µM (active),inactive,inactive,inactive,–,–,inactive

SMILES,Potency [1],Potency [2],Potency [3],Potency [4],outcome [5],outcome [6],outcome [7],outcome [8],outcome [9],Potency [10]
O=C(OCC1(COC(=O)c2cccnc2)CCCC(COC(=O)c2cccnc2)(COC(=O)c2cccnc2)C1O)c1cccnc1,–,inactive,inactive,inactive,inactive,inactive,inactive,–,–,inactive
CCC(C)NC(N)=O (centres undefined),inactive,–,inactive,inactive,inactive,inactive,inactive,inactive,inactive,–
O=C(Nc1ccc(Cl)c(Cl)c1)C1CC1,inactive,inactive,inactive,–,inactive,inactive,inactive,inactive,inactive,–
CC(C)C(=O)OCCc1ccccc1,inactive,–,inactive,inactive,inactive,inactive,inactive,inactive,inactive,–
CCOC(=O)CC(=O)c1ccccc1,inactive,inactive,–,inactive,inactive,inactive,inactive,inactive,inactive,–
C=CCCCCCCCCCCCC,inactive,–,inactive,inactive,inactive,inactive,inactive,inactive,inactive,–
CCOC(=O)c1ncn2c1CN(C)C(=O)c1cc(F)ccc1-2,inactive,–,inactive,inactive,inactive,inactive,inactive,–,–,inactive
COCCOC(=O)C1=C(C)NC(C)=C(C(=O)OC(C)C)C1c1cccc([N+](=O)[O-])c1 (centres undefined),inactive,–,inactive,–,inactive,inactive,inactive,inactive,inactive,10.6 µM (active)
NNc1nnc(NN)c2ccccc12,inactive,–,inactive,–,inactive,inactive,inactive,inactive,inactive,–
CC1=C(C(=O)O)N2C(=O)[C@@H](NC(=O)[C@H](N)c3ccc(O)cc3)[C@H]2SC1,inactive,inactive,–,inactive,inactive,inactive,inactive,–,–,–
COc1cc(N)ccc1C,inactive,inactive,inactive,–,inactive,inactive,inactive,–,–,–
COc1ccc2c(c1OC)C(=O)O[C@@H]2[C@H]1c2c(cc3c(c2OC)OCO3)CCN1C,–,inactive,inactive,–,inactive,inactive,inactive,inactive,inactive,inactive
CC(N)C(=O)OC(C)(C)Cc1ccc(Cl)cc1 (centres undefined),–,inactive,–,–,inactive,inactive,inactive,–,–,inactive
C=C(C)C(=O)OCCNC(C)(C)C,inactive,inactive,–,–,inactive,inactive,inactive,inactive,inactive,–
Cc1cc2cc3c(C)cc(=O)oc3c(C)c2o1,inactive,inactive,inactive,–,inactive,inactive,inactive,inactive,inactive,–
c1ccc2c(c1)ccc1c3ccccc3ccc21,inactive,–,inactive,inactive,inactive,inactive,inactive,inactive,inactive,–
Cc1[nH]cnc1-c1ccc(Cl)cc1,inactive,inactive,inactive,–,inactive,inactive,inactive,inactive,inactive,–
COc1ccc2c(c1)C(=O)N(CCc1ccc(S(=O)(=O)NC(=O)NC3CCCCC3)cc1)C(=O)C2(C)C,inactive,5.96 µM (active),inactive,–,inactive,inactive,–,inactive,inactive,–
CCCC/C=C\CCCCCCCCCC=O,inactive,–,inactive,inactive,inactive,inactive,inactive,inactive,inactive,–
CC(C)NCC(O)COc1cccc2[nH]ccc12 (centres undefined),inactive,–,inactive,inactive,inactive,inactive,inactive,inactive,inactive,–

SMILES,Potency [1],Potency [2],Potency [3],Potency [4],outcome [5],outcome [6],outcome [7],outcome [8],outcome [9],Potency [10]
CCCC(=O)C(C)=O,inactive,–,inactive,inactive,inactive,inactive,inactive,–,–,–
CC(COC(C)(C)C)OCCCO (centres undefined),inactive,–,inactive,–,inactive,inactive,inactive,inactive,inactive,inactive
O=C(OCC(O)CO)c1ccccc1Nc1ccnc2c(C(F)(F)F)cccc12 (centres undefined),inactive,–,–,–,inactive,inactive,inactive,inactive,inactive,29.8 µM (active)
C[C@@H]1O[C@@H](O[C@@H]2[C@@H](O)[C@H](OCCc3ccc(O)c(O)c3)O[C@H](CO[C@@H]3O[C@H](CO)[C@@H](O)[C@H](O)[C@H]3O)[C@H]2OC(=O)/C=C/c2ccc(O)c(O)c2)[C@H](O)[C@H](O)[C@H]1O,–,–,inactive,–,inactive,inactive,inactive,inactive,inactive,–
O=C1c2cccc3c2[C@H](CCC3)CN1[C@@H]1CN2CCC1CC2,–,inactive,–,26.6 µM (active),inactive,inactive,inactive,inactive,inactive,–
CCC(C=O)CC,inactive,–,inactive,inactive,inactive,inactive,inactive,inactive,inactive,inactive
NC(CO)C(=O)NNCc1ccc(O)c(O)c1O (centres undefined),–,–,inactive,inactive,inactive,inactive,inactive,–,–,inactive
O=S(=O)(O)c1cc(O)c2ccc(Nc3ccccc3)cc2c1,–,inactive,inactive,inactive,inactive,inactive,inactive,inactive,inactive,inactive
C=C1CC/C=C(\C)CC[C@@H]2[C@@H]1CC2(C)C,inactive,–,inactive,inactive,inactive,inactive,inactive,–,–,–
CC(CN)CC(C)(C)CCN (centres undefined),–,inactive,inactive,–,inactive,inactive,inactive,inactive,inactive,inactive
CN1C(C)(C)CCCC1(C)C,inactive,inactive,–,–,inactive,inactive,inactive,inactive,inactive,–
COc1nccnc1NS(=O)(=O)c1ccc(N)cc1,inactive,–,inactive,inactive,inactive,inactive,inactive,inactive,inactive,–
CC(C)NCC(O)COc1ccc(COCCOC(C)C)cc1 (centres undefined),inactive,–,inactive,inactive,inactive,inactive,inactive,inactive,inactive,inactive
CCOCCOCCOCC,inactive,–,inactive,inactive,inactive,inactive,inactive,inactive,inactive,–
O=C(c1ccc(O)cc1)c1ccc(O)c(O)c1O,–,inactive,inactive,inactive,inactive,inactive,inactive,inactive,inactive,–
C#CC(C)N(C)C(=O)Nc1ccc(Cl)cc1 (centres undefined),inactive,inactive,–,inactive,inactive,–,inactive,inactive,inactive,–
CC(CC=O)CCCC(C)(C)O (centres undefined),inactive,–,inactive,–,inactive,inactive,inactive,–,–,inactive
CCOc1cc([N+](=O)[O-])c(OCC)cc1N1CCOCC1,–,inactive,inactive,inactive,inactive,inactive,–,inactive,inactive,27.3 µM (active)
